Data reported in paper PMC5540273 (PLoS ONE, 2017).
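Also: KINOMEscan kinase panel screen.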

What follows are compounds tested on PRKCQ. Conditions: concentration: 1 μM, replicates: in singlicate; n = 1.
With `CN1C(=O)C(Nc2ccc(Cl)c(C(=O)O)c2)=C(c2ccc(Cl)cc2)C1=O` [SB-404290] the “%Inh” value was 77%. `Cn1cncc1-c1ccc2ncnc(Nc3ccc(OCc4ccccc4)cc3)c2c1` [GW320571] was tested, and the “%Inh” value was 16%. In the case of `COc1cc2ncn(-c3cc(OCC4CCCO4)c(C(N)=O)s3)c2cc1OC` (stereo not drawn) [GSK204607], the “%Inh” value is reported as 0%. For `Cc1cccc(-c2nc(Nc3ccncc3)c3ccccc3n2)n1` [GW855857], the “%Inh” value was 0%. With `CC1=C(C(=O)Nc2cc3cn[nH]c3cc2F)C(c2ccc(C(F)(F)F)cc2)CC(=O)N1` (stereo not drawn) [GSK429286] the “%Inh” value was 28%. In the case of `CS(=O)(=O)c1ccc(-c2nc3n(c2-c2ccncc2)CCC3)cc1` [SKF-105942], the “%Inh” value is reported as 0%. For `COc1ccccc1-c1ccc2c(NC(=O)C3CC3)n[nH]c2n1` [SB-711239], the “%Inh” value was 9%. In the case of `COc1cc2ncnc(Nc3ccc4nc(-c5ccccc5)[nH]c4c3)c2cc1OC.Cl` [GW282450], the “%Inh” value is reported as 11%. In the case of `COc1cc(Nc2nccc(N3CCC(NC(=O)Nc4cc(C)ccc4C)C3)n2)cc(OC)c1OC` (stereo not drawn) [GSK1379762], the “%Inh” value is reported as 0%. In the case of `CC(C)(C)c1ccc(C(=O)Nc2cn3cc(Cl)ccc3n2)cc1`, the “%Inh” value is reported as 18%. In the case of `Cl.c1ccc(-c2n[nH]cc2-c2ccnc(-c3ccc(CN4CCOCC4)cc3)c2)nc1` [GW776245], the “%Inh” value is reported as 0%. `CCn1c(-c2cccnc2O)nc2cnccc21` [SB-736715] was tested, and the “%Inh” value was 0%. `Cc1ccc(NC(=O)Nc2cc(C(C)(C)C)nn2-c2ccccc2)cc1` [GSK1014915] was tested, and the “%Inh” value was 0%. For `O=C(Nc1n[nH]c2nc(-c3nccs3)c(Br)cc12)C1CC1` [SB-742251], the “%Inh” value was 32%. `Cc1ccc(C(=O)Nc2ccc(Nc3ccnc4cc(-c5ccccn5)ccc34)cc2O)cc1.Cl` [GW440146] was tested, and the “%Inh” value was 6%. `O=C(Nc1n[nH]c2cc(-c3cccc(F)c3F)ccc12)C1CC1` [SB-733894] was tested, and the “%Inh” value was 19%. In the case of `O=S(=O)(c1ccc(-c2ccnc3[nH]ccc23)cc1)N1CCCC1` [GSK846226], the “%Inh” value is reported as 0%. In the case of `Cc1nnc(-c2ccc3occ(-c4ccc(S(C)=O)cc4)c3c2)[nH]1` (stereo not drawn), the “%Inh” value is reported as 0%. With `COc1cccc(-c2cc(-c3c[nH]nc3-c3ccccn3)ccn2)c1` [GW680338] the “%Inh” value was 2%. `Cc1c(O)cccc1Nc1ccnc2ccc(C(F)(F)F)cc12.Cl` [GW466413] was tested, and the “%Inh” value was 0%. For `CCCc1ccc(S(=O)(=O)NC2CCN(c3ccnc(Nc4ccc(F)cc4)n3)C2)cc1` (stereo not drawn) [GSK1379715], the “%Inh” value was 27%. `COc1cc2nccc(Nc3ccc(NC(=O)c4ccc(C)cc4)c(O)c3)c2cc1OC.Cl` [GW440132] was tested, and the “%Inh” value was 16%. For `Cn1ccc2ncnc(Oc3ccc(Nc4nc5ccccc5[nH]4)cc3)c21`, the “%Inh” value was 0%. `Cc1csc(-c2nc(Nc3ccncc3)c3ccccc3n2)n1` [GW869640] was tested, and the “%Inh” value was 5%. With `O=C(O)COc1ncnc2cc(-c3ccc4[nH]ncc4c3)sc12` the “%Inh” value was 41%. `COc1ccc(C2=C(Nc3cccc(C(=O)O)c3)C(=O)NC2=O)cc1` [SB-390765] was tested, and the “%Inh” value was 12%. For `Cc1cc(-c2ccc3c(c2)CC[C@@H](N[C@@H](C)c2ccccc2)C3)cnc1N.Cl` [GW412617], the “%Inh” value was 36%. In the case of `Nc1ncnc2[nH]c(-c3ccccc3)nc12` [AH5015], the “%Inh” value is reported as 0%. `COc1ccc2nc(-c3cccc(C)n3)nc(Nc3ccncc3)c2c1` [GSK204919] was tested, and the “%Inh” value was 44%. For `Cl.Oc1ccc(-c2nc(-c3ccccc3)[nH]c2-c2ccncc2)cc1` [SB-428218], the “%Inh” value was 0%. `COc1cccc(NC(=O)NC2CCN(c3ccnc(Nc4ccc(F)cc4)n3)C2)c1` (stereo not drawn) [GSK1379721] was tested, and the “%Inh” value was 3%. In the case of `CS(=O)(=O)c1ccc(-c2c(-c3ncn[nH]3)sc(N3CCOCC3)c2C#N)cc1`, the “%Inh” value is reported as 0%. In the case of `Cn1ccc2ncnc(Oc3cccc(C(=O)Nc4ccccc4)c3)c21`, the “%Inh” value is reported as 0%. With `CCn1c(-c2ccccn2)nc2cnccc21` [SB-736398] the “%Inh” value was 14%.

These compounds were tested on PRKD1. Conditions: concentration: 1 μM, replicates: in singlicate; n = 1.
For `CN1C(=O)C(Nc2ccc(Cl)c(C(=O)O)c2)=C(c2ccc(Cl)cc2)C1=O` [SB-404290], the “%Inh” value was 0%. In the case of `Cn1cncc1-c1ccc2ncnc(Nc3ccc(OCc4ccccc4)cc3)c2c1` [GW320571], the “%Inh” value is reported as 26%. In the case of `COc1cc2ncn(-c3cc(OCC4CCCO4)c(C(N)=O)s3)c2cc1OC` (stereo not drawn) [GSK204607], the “%Inh” value is reported as 0%. `Cc1cccc(-c2nc(Nc3ccncc3)c3ccccc3n2)n1` [GW855857] was tested, and the “%Inh” value was 86%. With `CC1=C(C(=O)Nc2cc3cn[nH]c3cc2F)C(c2ccc(C(F)(F)F)cc2)CC(=O)N1` (stereo not drawn) [GSK429286] the “%Inh” value was 22%. With `CSc1nn2c(=O)cc(N3CCOCC3)nc2n1Cc1cccc(C(F)(F)F)c1C` [GSK2363608] the “%Inh” value was 0%. With `CS(=O)(=O)c1ccc(-c2nc3n(c2-c2ccncc2)CCC3)cc1` [SKF-105942] the “%Inh” value was 3%. For `COc1ccccc1-c1ccc2c(NC(=O)C3CC3)n[nH]c2n1` [SB-711239], the “%Inh” value was 0%. `COc1cc2ncnc(Nc3ccc4nc(-c5ccccc5)[nH]c4c3)c2cc1OC.Cl` [GW282450] was tested, and the “%Inh” value was 0%. For `COc1cc(Nc2nccc(N3CCC(NC(=O)Nc4cc(C)ccc4C)C3)n2)cc(OC)c1OC` (stereo not drawn) [GSK1379762], the “%Inh” value was 0%. In the case of `CC(C)(C)c1ccc(C(=O)Nc2cn3cc(Cl)ccc3n2)cc1`, the “%Inh” value is reported as 0%. In the case of `Cl.c1ccc(-c2n[nH]cc2-c2ccnc(-c3ccc(CN4CCOCC4)cc3)c2)nc1` [GW776245], the “%Inh” value is reported as 62%. `CCn1c(-c2cccnc2O)nc2cnccc21` [SB-736715] was tested, and the “%Inh” value was 0%. For `Cc1ccc(NC(=O)Nc2cc(C(C)(C)C)nn2-c2ccccc2)cc1` [GSK1014915], the “%Inh” value was 7%. For `O=C(Nc1n[nH]c2nc(-c3nccs3)c(Br)cc12)C1CC1` [SB-742251], the “%Inh” value was 0%. For `Cc1ccc(C(=O)Nc2ccc(Nc3ccnc4cc(-c5ccccn5)ccc34)cc2O)cc1.Cl` [GW440146], the “%Inh” value was 17%. In the case of `O=C(Nc1n[nH]c2cc(-c3cccc(F)c3F)ccc12)C1CC1` [SB-733894], the “%Inh” value is reported as 0%. With `O=S(=O)(c1ccc(-c2ccnc3[nH]ccc23)cc1)N1CCCC1` [GSK846226] the “%Inh” value was 0%. In the case of `Cc1nnc(-c2ccc3occ(-c4ccc(S(C)=O)cc4)c3c2)[nH]1` (stereo not drawn), the “%Inh” value is reported as 0%. For `COc1cccc(-c2cc(-c3c[nH]nc3-c3ccccn3)ccn2)c1` [GW680338], the “%Inh” value was 62%. `Cc1c(O)cccc1Nc1ccnc2ccc(C(F)(F)F)cc12.Cl` [GW466413] was tested, and the “%Inh” value was 0%. With `CCCc1ccc(S(=O)(=O)NC2CCN(c3ccnc(Nc4ccc(F)cc4)n3)C2)cc1` (stereo not drawn) [GSK1379715] the “%Inh” value was 1%. `COc1cc2nccc(Nc3ccc(NC(=O)c4ccc(C)cc4)c(O)c3)c2cc1OC.Cl` [GW440132] was tested, and the “%Inh” value was 0%. `Cn1ccc2ncnc(Oc3ccc(Nc4nc5ccccc5[nH]4)cc3)c21` was tested, and the “%Inh” value was 44%. For `Cc1csc(-c2nc(Nc3ccncc3)c3ccccc3n2)n1` [GW869640], the “%Inh” value was 69%. In the case of `O=C(O)COc1ncnc2cc(-c3ccc4[nH]ncc4c3)sc12`, the “%Inh” value is reported as 0%. For `COc1ccc(C2=C(Nc3cccc(C(=O)O)c3)C(=O)NC2=O)cc1` [SB-390765], the “%Inh” value was 0%. With `Cc1cc(-c2ccc3c(c2)CC[C@@H](N[C@@H](C)c2ccccc2)C3)cnc1N.Cl` [GW412617] the “%Inh” value was 18%. `Nc1ncnc2[nH]c(-c3ccccc3)nc12` [AH5015] was tested, and the “%Inh” value was 0%. For `COc1ccc2nc(-c3cccc(C)n3)nc(Nc3ccncc3)c2c1` [GSK204919], the “%Inh” value was 92.4%. With `Cl.Oc1ccc(-c2nc(-c3ccccc3)[nH]c2-c2ccncc2)cc1` [SB-428218] the “%Inh” value was 0%. For `COc1cccc(NC(=O)NC2CCN(c3ccnc(Nc4ccc(F)cc4)n3)C2)c1` (stereo not drawn) [GSK1379721], the “%Inh” value was 0%. `CS(=O)(=O)c1ccc(-c2c(-c3ncn[nH]3)sc(N3CCOCC3)c2C#N)cc1` was tested, and the “%Inh” value was 19%. In the case of `Cn1ccc2ncnc(Oc3cccc(C(=O)Nc4ccccc4)c3)c21`, the “%Inh” value is reported as 0%. With `CCn1c(-c2ccccn2)nc2cnccc21` [SB-736398] the “%Inh” value was 0%.
